Screens as filed in PubChem.
Only some compounds are listed: those with a hit (about 3.2% of all), similar ones and a draw of the others.
dFosB act: mouse delta FosB homodimer activation | P13346 | purified delta FosB, TAMRA-CDK5 oligo fluorescence polarization; percent of positive-control signal above neutral wells | activation, % at 25 µM | 340,000 compounds, 0.99% hits;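 active = mean activation above about 17%, with every replicate also reaching it, limit read from the data, passing the limit was not always enough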
Target sequence (P13346 whole entry, looked up): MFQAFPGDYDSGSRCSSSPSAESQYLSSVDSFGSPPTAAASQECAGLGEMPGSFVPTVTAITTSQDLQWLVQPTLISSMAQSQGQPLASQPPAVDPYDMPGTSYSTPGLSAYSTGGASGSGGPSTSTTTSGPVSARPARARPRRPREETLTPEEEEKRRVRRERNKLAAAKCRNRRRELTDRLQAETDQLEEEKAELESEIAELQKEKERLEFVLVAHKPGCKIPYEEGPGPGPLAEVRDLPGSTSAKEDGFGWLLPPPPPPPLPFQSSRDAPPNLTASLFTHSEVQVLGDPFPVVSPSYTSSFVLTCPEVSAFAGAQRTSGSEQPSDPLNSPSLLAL
esBAF inh: SWI/SNF esBAF complex inhibition | reporter increase, % at 12.5 µM | 350,000 compounds, 2% hits | mouse ES cells, Bmi1-luciferase knock-in reporter, 24 h; 100% = twice the neutral-well signal; in the data active = activation above about 40%;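 note: 0% = median of the plate's neutral control wells and 100% = double that signal; a rise in the Bmi1 reporter signal indicates esBAF inhibition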
Dyrk1A ADPGlo: blocks rat Dyrk1A kinase activity; 310,000 compounds, 0.43% hits; AID 504441; Q63470; ADP-Glo luminescence, NFATc1 peptide; inhibition, % at 12.5 µM; in the data active = inhibition above about 50%;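 note: plate controls were vehicle with enzyme for no effect and no enzyme for full effect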
Rtt109 HAT inh: blocks Candida albicans Rtt109/Vps75 acetyltransferase activity. Q5AAJ8. purified Rtt109/Vps75, ThioGlo CoA-SH fluorescence, 4 h. inhibition, % at 34.9 µM. 330,000 compounds, 0.16% hits;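 active = inhibition of at least 50% in every replicate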
CDK5 inh: inhibitors of human CDK5/p35 kinase; 330,000 compounds, 0.01% hits; Q00535+Q15078; Recombinant CDK5/p35, ADP-Glo luminescence, 60 min; AID 488839; inhibition, % at 10 µM;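 active = highest replicate inhibition of at least 50% and at least 75% of replicates reaching 50%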;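 note: plate controls were DMSO neutral control for no effect and GW8510 at 10 µM for full effect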
SMARCA2 act: SMARCA2 function activation, primary screen | activation, % at 9.1 µM | 370,000 compounds, 1% hits | MG213 cells, MMTV-luciferase reporter, dexamethasone, overnight | AID 652017; in the data active = activation above about 7.8%;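 note: 0% = vehicle wells and 100% = reference activator wells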
* hit, by the source's call; u = inconclusive; x = no result given.

SMILES | dFosB act | esBAF inh | Dyrk1A ADPGlo | Rtt109 HAT inh | CDK5 inh | SMARCA2 act
O=C(CSc1nc2ccc(Cl)cc2[nH]1)c1c[nH]c2ccccc12 | 16 | 14 | 11 | -7 | 1 | -2
O=C(Nc1ccccc1Cl)c1cc(S(=O)(=O)N2CCCCC2)ccc1N1CCOCC1 | -8 | 14 | -4 | 60* | -1 | 0
Nc1nc2ccc(OC(F)(F)F)cc2s1 | 4 | 43* | 3 | 2 | 0 | -3
COc1ccc(CCn2c(=N)c(C(=O)NC3CCCC3)cc3c(=O)n4ccccc4nc32)cc1 | -14 | -5 | 3 | 8 | 0 | -2
CN1c2ccc(-c3ccccc3F)cc2[C@@H]2[C@@H](CCN2C(=O)Nc2ccc(F)cc2)[C@@H]1CO | x | 10 | x | x | x | x
CNC[C@H]1OCCCC[C@@H](C)Oc2ccc(NS(=O)(=O)c3ccc(OC)cc3)cc2C(=O)N([C@H](C)CO)C[C@H]1C | x | -1 | x | x | x | x
O=C(/C=C/c1ccccc1)c1ccccc1 | 2 | 23 | -1 | 17 | -2 | -1
Cc1cccc(N2C(=O)CC(N(O)c3ccccc3)C2=O)c1 (centres undefined) | 6 | 61* | 4 | -1 | -2 | 1
C[C@H]1CCCCO[C@H](CN(C)C(=O)Cc2ccccc2)[C@@H](C)CN([C@@H](C)CO)C(=O)c2cc(NC(=O)Nc3ccc(F)cc3)ccc2O1 | x | 0 | x | x | x | x
CCCNC(=O)C[C@H]1CC[C@H]2[C@@H](COC[C@@H](O)CN2C(=O)c2ccccn2)O1 | x | -4 | x | x | x | x
O=C(C1CCCC1)N1C[C@H]2[C@@H](c3ccccc31)[C@@H](CO)N2C(=O)c1cccnc1 | x | -1 | x | x | x | x
Cc1ccc(-c2nnc(-c3ccc(Br)cc3)o2)o1 | -7 | 64* | 5 | 3 | -2 | 5
COc1cc(/C=N/N2CCOCC2)ccc1OCc1ccccc1 | 2 | 61* | 1 | 1 | -2 | 0
CC(=O)NCCn1c(SCC(=O)NCc2ccco2)nc2ccccc2c1=O | 1 | 2 | -9 | -8 | 2 | -3
CC(C)CC#Cc1ccc2c(c1)O[C@@H](CN(C)C(=O)c1cnccn1)[C@H](C)CN([C@@H](C)CO)S2(=O)=O | x | 6 | x | x | x | x
CCOc1ccc(-c2nnc(N)s2)cc1 | 1 | 60* | 2 | x | 2 | 3
CCOC(=O)c1ccc(NCc2nc3ccccc3[nH]2)cc1 | -1 | 50* | -1 | -9 | 2 | 1
O=C(Nc1nnc(CCc2ccccc2)s1)c1cccs1 | 1 | 46* | 5 | -1 | 1 | 4
Cc1ccc(OCCn2ncc3ccccc3c2=O)c(C)c1 | -1 | 8 | -2 | 7 | 3 | -1
c1ccc(CNc2ncnc3c2ncn3C2CCCCO2)cc1 (centres undefined) | -4 | 46* | x | 0 | 3 | 3
CCOC(=O)c1c(C)oc2c1C(=O)c1ccccc1C2=O | 5 | 49* | 3 | 6 | 0 | 2
CCC(=O)Nc1ccc(NC(=O)c2cc3ccccc3o2)cc1 | 2 | 29 | 1 | -12 | 1 | 6
O=C(NC(=S)Nc1ccccc1Br)c1cccnc1 | -6 | 8 | x | -1 | 0 | -2
C[C@@H]1CN([C@@H](C)CO)C(=O)c2ccccc2-c2ccccc2CO[C@@H]1CN(C)Cc1ccc2c(c1)OCO2 | x | -3 | x | x | x | x
Cc1ccc(S(=O)(=O)C2CS(=O)(=O)CC2O)cc1 (centres undefined) | 4 | 4 | 1 | 1 | 2 | -1
SMILES | dFosB act | esBAF inh | Dyrk1A ADPGlo | Rtt109 HAT inh | CDK5 inh | SMARCA2 act
O=C1CSC(=S)N1N=Cc1ccc(OCc2ccccc2)cc1 | x | 50* | x | x | x | -1
COc1ccc(Cl)cc1C(=O)Nc1ccc2c(c1)OCCO2 | -7 | u | -4 | 2 | 0 | 3
Cc1c(C(=O)N2CCc3ccccc32)oc2c1C(=O)CC(C)(C)C2 | -14 | 53* | -4 | -21 | 0 | 5
O=C(c1ccco1)n1nc(-c2ccccc2)nc1SCc1ccccc1 | -5 | 47* | -9 | -6 | -1 | -1
CC(C)c1ccc2c(c1)C(c1ccc(N3CCOCC3)cc1)=NNC(c1cccs1)=N2 | -10 | 65* | -2 | -12 | 0 | 5
COc1ccc(Nc2nc(-c3cccs3)cs2)c(OC)c1 | -4 | 53* | -12 | -3 | 0 | 6
O=Cc1cccn1-c1cccnc1 | -3 | x | -6 | -1 | 1 | 7.9*
